A selection: hits, their analogues and other compounds. The true share with any hit is near 19%.
TDP1 cell CPT = DT40-hTDP1 cell growth loss with CPT; AID 686979; Potency, µM (doses to about 46.2 µM), without a hit: top-dose activity change, negative = growth inhibition, most hits filed as inhibitors; chicken DT40 Tdp1-/-;hTDP1 cells + 20 nM CPT, ATP luminescence, 48 h; 12% of 420,000 active; further: nearly all actives have a fitted effect of over 55% in size
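Chicken DT40 Tdp1-/- cells stably complemented with human TDP1 were seeded at 400 cells/well in medium containing 20 nM camptothecin, exposed to pin-transferred compounds, and grown at 37 °C for at least 48 hr. Viability was read as ATP luminescence.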
TDP1 block = inhibitors of human tyrosyl-DNA phosphodiesterase TDP1 | Q9NUW8 | recombinant TDP1, AlphaScreen DNA substrate cleavage | Potency, µM (top dose mostly 130 µM), for the others: top-dose activity change, negative = inhibition, actives largely listed as inhibitors | 0.28% of 350,000 active; further: nearly all actives have a fitted effect of over 40% in size
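Compounds were preincubated with Tdp1 (1 nM final) for 15 min at room temperature before substrate (15 nM final) started a 5 min reaction; beads (10 ug/ml final) were then added for 10 min before AlphaScreen detection.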
RORg inh = blocks mouse ROR gamma transcriptional activity. Drosophila S2 Gal4-RORgamma UAS-luciferase reporter, 20 h. P51450. Potency, µM (titrated, usually from 53.6 µM), for the others: at the highest dose activity change, negative = inhibition, usual class: inhibitors. 5.4% of 310,000 active. AID 2551; further: nearly all actives have a fitted effect of over 60% in size
Target sequence (P51450 whole entry, looked up, the tested form may be a part): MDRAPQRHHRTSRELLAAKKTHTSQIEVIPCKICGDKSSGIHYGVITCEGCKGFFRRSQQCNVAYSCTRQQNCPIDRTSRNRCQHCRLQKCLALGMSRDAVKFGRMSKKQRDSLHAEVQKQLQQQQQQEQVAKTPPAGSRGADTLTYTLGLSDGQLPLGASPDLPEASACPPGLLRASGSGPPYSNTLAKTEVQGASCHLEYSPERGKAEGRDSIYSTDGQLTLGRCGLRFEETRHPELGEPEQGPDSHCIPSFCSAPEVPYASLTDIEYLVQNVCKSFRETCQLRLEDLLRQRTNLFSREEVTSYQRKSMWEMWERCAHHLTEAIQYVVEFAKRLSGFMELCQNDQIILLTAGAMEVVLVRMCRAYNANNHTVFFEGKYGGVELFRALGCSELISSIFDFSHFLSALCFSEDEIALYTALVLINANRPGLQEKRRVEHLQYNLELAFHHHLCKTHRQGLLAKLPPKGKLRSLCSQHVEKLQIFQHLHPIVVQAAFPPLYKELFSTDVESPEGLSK
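Luciferase reporter read in Schneider cells carrying Gal4-RORγ (mouse) and UAS-Photinus luciferase; cells given compound 1 h before 700 uM copper sulfate induction, then incubated 20 h at ambient temperature.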
Gal4-VP16 FLuc = Gal4-VP16 reporter inhibition counter-screen. Drosophila S2 Gal4-VP16 UAS-luciferase, luminescence, 20 h. Potency, µM (series often up to 53.6 µM), without a hit: top-dose activity, negative = inhibition, usual class: inhibitors. 3.5% of 310,000 active;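 further: Gal4-VP16 expression switched on by copper sulfate through the metallothionein promoter; nearly all actives have a fitted effect of over 50% in size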
DT40 TDP1 no CPT = qHTS for Inhibitors of human tyrosyl-DNA phosphodiesterase 1 (TDP1): qHTS in cells in absence of CPT; DT40 Tdp1-/- hTDP1 cells, no CPT, ATP luminescence, 48 h; Potency, µM (highest dose often 46.2 µM), for the others: at the highest dose activity change, negative = growth inhibition, usual class: inhibitors; 15% of 420,000 active; further: nearly all actives have a fitted effect of over 55% in size
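Chicken DT40 Tdp1-/- cells stably complemented with human TDP1 were seeded at 400 cells/well with DMSO in place of 20 nM camptothecin. After compound pinning, cells grew at least 48 hr at 37 °C; viability read by CellTiter-Glo luminescence.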
Numbers without * were called inactive; ? = inconclusive; · = no result given; ! = a repeat was not active; [ ] = dose if it differs, or a comment. The call rests on the fitted dose curve; in most records, active means well fitted curve in the direction sought with a large enough effect; inconclusive means small, poorly fitted or top-dose-only effect, or another doubt; inactive means no such curve, though single readings can be large; an effect the other way counts as inactive or inconclusive. On the % scale 0 is the no-effect control and ±100 the full control effect; potency means the concentration at half of the fitted maximal effect.

SMILES	TDP1 cell CPT	TDP1 block	RORg inh	Gal4-VP16 FLuc	DT40 TDP1 no CPT
O=C(N/N=C/C(Cl)=C\c1ccccc1)c1cccs1	?	3.7%	24.2%	3.4%	9.2µM*
CCOC(=O)C(NCc1ccccc1OC)(NC(=O)c1ccccc1)C(F)(F)F (stereo not given)	-14.4%	4.0%	-17.8%	-10.1%	-25.7%
C#Cc1cccc(C(=O)NCc2nc(-c3cccc(NC(=O)c4ccccn4)c3)oc2C)c1	?	·	·	·	23.1µM*
CSc1ccc(/C=C/C(=O)c2ccc(O)cc2)cc1	18.4µM*	2.6%	0.501µM*	1.12µM*	-84.4%
O=C(C1CC1)N1N=C(c2cccc(Br)c2)CC1(O)C(F)(F)F (stereo not given)	?	0.0%	31.9%	-12.7%	?
CCOc1ccccc1-n1c(SCC(=O)Nc2ccc(CC)cc2)nc2n[nH]c(C)c2c1=N	11.6µM*	6.1%	?	?	13µM*
CCOC(=O)N1CCN(S(=O)(=O)c2ccc(OCC)c(C)c2)CC1	?	-6.2%	6.1%	?	9.2µM*
CCN(CC)c1ccc(NC(=O)C2COc3ccc(OC)cc3C2)c(C)c1 (stereo not given)	0.581µM*	4.1%	·	·	1.03µM*
COc1ccc2sc3c(=O)[nH]c4ccccc4c3c2c1	5.8µM*	2.0%	25.0%	2.7%	1.64µM*
CN(C)S(=O)(=O)c1cccc(NC(=O)c2ccc(NS(=O)(=O)c3cccs3)cc2)c1	-24.8%	0.7%	·	·	-21.9%
Cc1ccc(Cl)cc1-n1ncc2c(Nc3cccc(C)c3C)ncnc21	16.4µM*	10.4%	·	·	16.4µM*
CC(=O)N1CCN(C(=O)CSc2nc3c(cnn3-c3ccccc3)c(=O)[nH]2)CC1	-7.2%	-13.8%	26.1%	-8.4%	-1.5%
N#Cc1ccccc1S(=O)(=O)N1CCN(C(=O)c2cc(=O)[nH]c3ccccc23)CC1	?	-3.6%	·	·	4.1%
CCOC(=O)C(=NO)C1=CSC2=NNC(C)(C)N12	?	·	·	·	20.6µM*
COc1ccc(C(=O)Nc2ccc(Nc3ccccc3)cc2)cc1[N+](=O)[O-]	23.1µM*	·	?	-1.1%	20.6µM*
CN(c1ccccc1)S(=O)(=O)c1ccc(Cl)c(C(=O)Nc2ccccc2N2CCOCC2)c1	8.2µM*	-2.0%	·	·	7.31µM*
N#C/C(=C(/O)CCl)c1nc(-c2ccccc2)cs1	13µM*	2.4%	-22.5%	-3.7%	14.6µM*
O=C1c2ccccc2C(=O)N1c1cccc(=O)[nH]1	·	1.9%	·	·	·
COc1ccc(C(=O)CCC(=O)N2CCN(c3cc(C)ccc3C)CC2)cc1	16.4µM*	5.9%	32.3%	-8.7%	?
Cc1cc(C)cc(NC(=O)C2CCCN(c3nnc(-n4c(C)ccc4C)s3)C2)c1 (stereo not given)	25.9µM*	10.1%	·	·	?
N/C(Cc1ccc(Cl)cc1)=N\OC(=O)c1ccccc1	?	0.0%	-22.1%	-22.0%	?
CCc1nnc(NC(=O)c2ccc(S(=O)(=O)N3CCCC(C)C3)cc2)s1 (stereo not given)	7.1%	6.3%	2.2%	5.9%	-15.8%
COc1ccc(OC)c(NC(=O)c2c(NC(=O)CNCc3ccco3)sc3c2CCC3)c1	-112.9%	8.1%	?	2.24µM*	3.66µM*
Cc1ccc2c(COC(=O)CNS(=O)(=O)c3ccccc3)cc(=O)oc2c1	-1.0%	0.9%	·	·	1.3%
Cc1ccc(C2=Nc3ccccc3N(CC(=O)Nc3cccc(F)c3)C(=O)C2)cc1C	?	11.0%	·	·	18.4µM*
SMILES	TDP1 cell CPT	TDP1 block	RORg inh	Gal4-VP16 FLuc	DT40 TDP1 no CPT
COc1cc(NC(=O)CN2C(=O)COc3ccccc32)cc(OC)c1	-15.8%	·	·	·	-10.3%
O=C(NCc1cccc(C(F)(F)F)c1)C1CC(c2cccc(F)c2)=NO1 (stereo not given)	-4.2%	2.4%	5.3%	-2.3%	-3.8%
O=C(CSc1cn(CC(=O)N2CCCCC2)c2ccccc12)Nc1ccccc1F	?	2.6%	·	·	?
CC(=O)OCC#CCSc1nc2ccccc2n1C	-12.7%	7.9%	12.6µM*	?	-7.9%
O=C1NC(=O)C(c2ccccc2[N+](=O)[O-])=C1Nc1ccc(O)c(Cl)c1	7.31µM*!	5.2%[56.1 µM]	?	-0.3%	26.6µM*!
O=C(COC(=O)/C=C/c1ccccc1)NC(=O)NC1CCCCC1	-9.1%	-2.5%	·	·	-18.3%
COc1ccc(N(CC(=O)Nc2cc(C(=O)O)ccc2C)S(=O)(=O)c2c(C)noc2C)cc1	4.7%	6.2%	-5.2%	-3.8%	-4.8%
Cc1nnc(NC(=O)c2ccccc2-c2ccccc2C(=O)O)s1	3.1%	·	14.6%	-1.8%	8.5%
CC12CCC(C(=O)N(CSC(=S)N/N=C\c3ccccc3Cl)C1=O)C2(C)C (stereo not given)	-11.3%	-2.5%	?	-0.1%	?
COc1cc(SC#N)ccc1N=Cc1c(C)[nH]n(-c2ccc(C)c(C)c2)c1=O	3.26µM*	8.2%	4.47µM*	4.47µM*	2.59µM*
CC(C)CNC(=O)c1ccccc1SCC(=O)NC12CC3CC(CC(C3)C1)C2	-5.8%	-2.7%	31.0%	0.1%	?
CCCCCCC[n+]1ccc(/C=C/c2c[nH]c3ccccc23)cc1	0.282µM*	·	·	·	0.316µM*
O=C(Nc1cccc(Cl)c1)Nc1cc(S(=O)(=O)N2CCOCC2)ccc1N1CCCC1	14.6µM*	1.8%	4.9%	3.0%	23.1µM*
COC(=O)CC1(C(=O)OC)Oc2ccc(Br)cc2C(=O)N1c1ccc(Br)cc1Cl (stereo not given)	5.8µM*	-2.5%	?	?	4.11µM*
Cc1ccc(NC(=O)C2CCCN(c3nnc(-n4c(C)ccc4C)s3)C2)cc1Cl (stereo not given)	?	7.6%	·	·	20.6µM*
CCCOc1ccc(F)cc1-c1cc(C(=O)NC2CCCCC2)[nH]n1	-7.1%	·	·	·	?
COc1ccc(C(=O)N2CCN(C3CCN(Cc4ccccc4)CC3)CC2)cc1OC	-15.6%	-3.5%	-25.5%	-4.9%	-13.7%
CCOC(=O)c1cn(CC(=O)Nc2ccc(CC)cc2)nn1	0.6%	5.2%	28.0%	-16.0%	3.7%
Cc1ccc(C)c(OC2=NS(=O)(=O)c3ccccc32)c1	18.4µM*	-17.6%	-3.1%	2.3%	20.6µM*
CC1(C)CC(=O)c2cc3c(N)c(C(=O)NCc4ccccc4)sc3nc2C1	1.3%	5.2%	20.8%	-7.9%	?
CCN(C(=O)c1cc2c(s1)-c1ccccc1OC2)c1cc(OC)ccc1OC	?	·	-3.1%	-2.4%	?
CCCc1cc(-c2nc(N)ncc2-c2ccc3c(c2)OCCCO3)c(O)cc1OC	?	10.3%	-22.1%	?	25.9µM*

Assay outcomes (PubChem BioAssay)
